# Experimental data: PubChem BioAssay AID1159580 (chemical genetic matrix, 2015)
# About 2,000 (36%) of roughly 5,500 compounds were called active. Roughly 18% stayed inconclusive and do not appear here. Some of the results follow. A number with no mark means an inactive call. Cut-off read from the data, not from the text of the source: active = normalized growth mostly below about 0.91 (no sharp cut-off); inconclusive = no clear call, values can overlap the other calls; inactive = mostly above about 0.92.
# Experiment: chemical genetic growth profiling, strain panel (AID 1159580);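 note: tested at 20 µM; growth read once vehicle control cultures reached saturation at 30 °C; 1 = growth at the plate median or of vehicle wells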
# Conditions: growth OD
structure (smiles),measurement,setting,value
CC(=O)OC1CCC2C3CCc4cc(O)ccc4C3CCC12C (stereo unspecified),normalized growth,"S. cerevisiae deletion strains, locus YJR075W, strain HOC1, stronger effect = lower value",0.919
same,normalized growth,"S. cerevisiae deletion strains, locus YKL009W, strain mrt4, stronger effect = lower value",0.923
same,normalized growth,"S. cerevisiae deletion strains, locus YKL068W, stronger effect = lower value",1.01
same,normalized growth,"S. cerevisiae deletion strains, locus YKL085W, strain MDH1 (second series), stronger effect = lower value",0.98
same,normalized growth,"S. cerevisiae deletion strains, locus YKL085W, strain MDH1, stronger effect = lower value",0.98
same,normalized growth,"S. cerevisiae deletion strains, locus YKL160W, strain elf1, stronger effect = lower value",0.904
same,normalized growth,"S. cerevisiae deletion strains, locus YKL190W, strain CNB1, stronger effect = lower value",1.01
same,normalized growth,"S. cerevisiae deletion strains, locus YKR001C, strain vps1, stronger effect = lower value",0.977
same,normalized growth,"S. cerevisiae deletion strains, locus YKR026C, strain gcn3, stronger effect = lower value",0.998
same,normalized growth,"S. cerevisiae deletion strains, locus YKR091W, strain srl3, stronger effect = lower value",1
same,normalized growth,"S. cerevisiae deletion strains, locus YLL001W, strain dnm1, stronger effect = lower value",0.963
same,normalized growth,"S. cerevisiae deletion strains, locus YLL026W, stronger effect = lower value",0.996
same,normalized growth,"S. cerevisiae deletion strains, locus YLL041C, strain sdh2, stronger effect = lower value",1.02
same,normalized growth,"S. cerevisiae deletion strains, locus YLR027C, strain aat2, stronger effect = lower value",0.976
same,normalized growth,"S. cerevisiae deletion strains, locus YLR039C, strain RIC1, stronger effect = lower value",0.86
same,normalized growth,"S. cerevisiae deletion strains, locus YLR058C, strain SHM2, stronger effect = lower value",0.971
same,normalized growth,"S. cerevisiae deletion strains, locus YLR102C, strain apc9, stronger effect = lower value",1.02
same,normalized growth,"S. cerevisiae deletion strains, locus YLR113W, strain HOG1, stronger effect = lower value",0.918
same,normalized growth,"S. cerevisiae deletion strains, locus YLR221C, strain rsa3, stronger effect = lower value",0.949
same,normalized growth,"S. cerevisiae deletion strains, locus YLR258W, strain gsy2, stronger effect = lower value",0.978
same,normalized growth,"S. cerevisiae deletion strains, locus YLR262C, strain YPT6 (second series), stronger effect = lower value",0.856 (active)
same,normalized growth,"S. cerevisiae deletion strains, locus YLR262C, strain YPT6, stronger effect = lower value",0.832
same,normalized growth,"S. cerevisiae deletion strains, locus YLR268W, strain sec22, stronger effect = lower value",0.97
same,normalized growth,"S. cerevisiae deletion strains, locus YLR320W, strain mms22, stronger effect = lower value",0.922
same,normalized growth,"S. cerevisiae deletion strains, locus YLR330W, strain CHS5, stronger effect = lower value",1.02
same,normalized growth,"S. cerevisiae deletion strains, locus YLR342W, strain FKS1 (second series), stronger effect = lower value",0.891
same,normalized growth,"S. cerevisiae deletion strains, locus YLR342W, strain FKS1, stronger effect = lower value",0.886 (active)
same,normalized growth,"S. cerevisiae deletion strains, locus YLR357W, strain rsc2, stronger effect = lower value",0.848 (active)
same,normalized growth,"S. cerevisiae deletion strains, locus YLR370C, strain arc18, stronger effect = lower value",0.98
same,normalized growth,"S. cerevisiae deletion strains, locus YLR371W, strain rom2, stronger effect = lower value",1.01
same,normalized growth,"S. cerevisiae deletion strains, locus YLR384C, strain iki3, stronger effect = lower value",0.964
same,normalized growth,"S. cerevisiae deletion strains, locus YLR418C, strain cdc73, stronger effect = lower value",0.941
same,normalized growth,"S. cerevisiae deletion strains, locus YML016C, strain PPZ1, stronger effect = lower value",1
same,normalized growth,"S. cerevisiae deletion strains, locus YML032C, strain rad52, stronger effect = lower value",0.954
same,normalized growth,"S. cerevisiae deletion strains, locus YML120C, strain ndi1, stronger effect = lower value",0.98
same,normalized growth,"S. cerevisiae deletion strains, locus YML124C, strain tub3, stronger effect = lower value",1.01
same,normalized growth,"S. cerevisiae deletion strains, locus YMR058W, strain fet3, stronger effect = lower value",0.983
same,normalized growth,"S. cerevisiae deletion strains, locus YMR078C, strain ctf18, stronger effect = lower value",1.02
same,normalized growth,"S. cerevisiae deletion strains, locus YMR125W, strain sto1, stronger effect = lower value",0.927
same,normalized growth,"S. cerevisiae deletion strains, locus YMR129W, stronger effect = lower value",1.01
same,normalized growth,"S. cerevisiae deletion strains, locus YMR205C, strain PFK2, stronger effect = lower value",0.954
same,normalized growth,"S. cerevisiae deletion strains, locus YMR223W, strain ubp8, stronger effect = lower value",0.969
same,normalized growth,"S. cerevisiae deletion strains, locus YMR231W, strain pep5, stronger effect = lower value",1.01
same,normalized growth,"S. cerevisiae deletion strains, locus YMR263W, strain SAP30, stronger effect = lower value",0.919
same,normalized growth,"S. cerevisiae deletion strains, locus YMR307W, strain GAS1, stronger effect = lower value",0.54 (active)
same,normalized growth,"S. cerevisiae deletion strains, locus YNL067W, strain RPL9B, stronger effect = lower value",0.945
same,normalized growth,"S. cerevisiae deletion strains, locus YNL071W, strain lat1, stronger effect = lower value",0.994
same,normalized growth,"S. cerevisiae deletion strains, locus YNL153C, strain GIM3, stronger effect = lower value",0.891
same,normalized growth,"S. cerevisiae deletion strains, locus YNL183C, strain NPR1, stronger effect = lower value",0.885
same,normalized growth,"S. cerevisiae deletion strains, locus YNL209W, strain ssb2, stronger effect = lower value",0.982
same,normalized growth,"S. cerevisiae deletion strains, locus YNL233W, strain BNI4, stronger effect = lower value",0.806 (active)
same,normalized growth,"S. cerevisiae deletion strains, locus YNL248C, strain rpa49, stronger effect = lower value",0.975
same,normalized growth,"S. cerevisiae deletion strains, locus YNL250W, strain rad50, stronger effect = lower value",1.01
same,normalized growth,"S. cerevisiae deletion strains, locus YNL271C, strain bni1, stronger effect = lower value",1.02
same,normalized growth,"S. cerevisiae deletion strains, locus YNL298W, strain CLA4, stronger effect = lower value",0.973
same,normalized growth,"S. cerevisiae deletion strains, locus YNL307C, strain MCK1, stronger effect = lower value",1
same,normalized growth,"S. cerevisiae deletion strains, locus YNL322C, strain KRE1 (second series), stronger effect = lower value",0.973
same,normalized growth,"S. cerevisiae deletion strains, locus YNL322C, strain KRE1, stronger effect = lower value",0.963
same,normalized growth,"S. cerevisiae deletion strains, locus YNR049C, strain mso1, stronger effect = lower value",1.01
same,normalized growth,"S. cerevisiae deletion strains, locus YNR052C, strain pop2, stronger effect = lower value",1.01
same,normalized growth,"S. cerevisiae deletion strains, locus YOL006C, strain TOP1, stronger effect = lower value",0.942
same,normalized growth,"S. cerevisiae deletion strains, locus YOL012C, strain htz1",1.3
same,normalized growth,"S. cerevisiae deletion strains, locus YOL147C, strain pex11, stronger effect = lower value",1.02
same,normalized growth,"S. cerevisiae deletion strains, locus YOR001W, strain rrp6, stronger effect = lower value",0.966
same,normalized growth,"S. cerevisiae deletion strains, locus YOR061W, strain CKA2, stronger effect = lower value",1
same,normalized growth,"S. cerevisiae deletion strains, locus YOR069W, strain VPS5, stronger effect = lower value",1.01
same,normalized growth,"S. cerevisiae deletion strains, locus YOR070C, strain gyp1, stronger effect = lower value",0.989
same,normalized growth,"S. cerevisiae deletion strains, locus YOR080W, strain dia2, stronger effect = lower value",0.998
same,normalized growth,"S. cerevisiae deletion strains, locus YOR083W, strain WHI5, stronger effect = lower value",0.904
same,normalized growth,"S. cerevisiae deletion strains, locus YOR106W, strain vam3, stronger effect = lower value",0.94
same,normalized growth,"S. cerevisiae deletion strains, locus YOR136W, strain idh2, stronger effect = lower value",0.994
same,normalized growth,"S. cerevisiae deletion strains, locus YOR144C, strain elg1, stronger effect = lower value",1
same,normalized growth,"S. cerevisiae deletion strains, locus YOR184W, strain ser1, stronger effect = lower value",0.945
same,normalized growth,"S. cerevisiae deletion strains, locus YOR231W, strain MKK1, stronger effect = lower value",0.96
same,normalized growth,"S. cerevisiae deletion strains, locus YOR265W, strain rbl2, stronger effect = lower value",0.998
same,normalized growth,"S. cerevisiae deletion strains, locus YOR270C, strain vph1, stronger effect = lower value",0.924
same,normalized growth,"S. cerevisiae deletion strains, locus YOR290C, strain snf2, stronger effect = lower value",0.971
same,normalized growth,"S. cerevisiae deletion strains, locus YOR316C, strain cot1, stronger effect = lower value",1.02
same,normalized growth,"S. cerevisiae deletion strains, locus YPL051W, strain arl3, stronger effect = lower value",0.959
same,normalized growth,"S. cerevisiae deletion strains, locus YPL055C, strain LGE1, stronger effect = lower value",0.842
same,normalized growth,"S. cerevisiae deletion strains, locus YPL078C, strain atp4, stronger effect = lower value",0.91
same,normalized growth,"S. cerevisiae deletion strains, locus YPL106C, strain sse1, stronger effect = lower value",0.848 (active)
same,normalized growth,"S. cerevisiae deletion strains, locus YPL240C, strain hsp82, stronger effect = lower value",1.01
same,normalized growth,"S. cerevisiae deletion strains, locus YPL241C, strain CIN2, stronger effect = lower value",1.02
same,normalized growth,"S. cerevisiae deletion strains, locus YPL256C, strain CLN2, stronger effect = lower value",0.931
same,normalized growth,"S. cerevisiae deletion strains, locus YPR119W, strain clb2, stronger effect = lower value",1
same,normalized growth,"S. cerevisiae deletion strains, locus YPR141C, strain kar3, stronger effect = lower value",1.02
same,normalized growth,"S. cerevisiae deletion strains, locus YPR163C, strain tif3, stronger effect = lower value",1.03
same,normalized growth,"S. cerevisiae deletion strains, locus YPR167C, strain met16, stronger effect = lower value",1.01
same,normalized growth,"S. cerevisiae deletion strains, strain wtn01, stronger effect = lower value",0.995
same,normalized growth,"S. cerevisiae strains, strain wild type, stronger effect = lower value",0.967
